The assay concerns the target T1, USP38, Q8NB14.
T1 chain: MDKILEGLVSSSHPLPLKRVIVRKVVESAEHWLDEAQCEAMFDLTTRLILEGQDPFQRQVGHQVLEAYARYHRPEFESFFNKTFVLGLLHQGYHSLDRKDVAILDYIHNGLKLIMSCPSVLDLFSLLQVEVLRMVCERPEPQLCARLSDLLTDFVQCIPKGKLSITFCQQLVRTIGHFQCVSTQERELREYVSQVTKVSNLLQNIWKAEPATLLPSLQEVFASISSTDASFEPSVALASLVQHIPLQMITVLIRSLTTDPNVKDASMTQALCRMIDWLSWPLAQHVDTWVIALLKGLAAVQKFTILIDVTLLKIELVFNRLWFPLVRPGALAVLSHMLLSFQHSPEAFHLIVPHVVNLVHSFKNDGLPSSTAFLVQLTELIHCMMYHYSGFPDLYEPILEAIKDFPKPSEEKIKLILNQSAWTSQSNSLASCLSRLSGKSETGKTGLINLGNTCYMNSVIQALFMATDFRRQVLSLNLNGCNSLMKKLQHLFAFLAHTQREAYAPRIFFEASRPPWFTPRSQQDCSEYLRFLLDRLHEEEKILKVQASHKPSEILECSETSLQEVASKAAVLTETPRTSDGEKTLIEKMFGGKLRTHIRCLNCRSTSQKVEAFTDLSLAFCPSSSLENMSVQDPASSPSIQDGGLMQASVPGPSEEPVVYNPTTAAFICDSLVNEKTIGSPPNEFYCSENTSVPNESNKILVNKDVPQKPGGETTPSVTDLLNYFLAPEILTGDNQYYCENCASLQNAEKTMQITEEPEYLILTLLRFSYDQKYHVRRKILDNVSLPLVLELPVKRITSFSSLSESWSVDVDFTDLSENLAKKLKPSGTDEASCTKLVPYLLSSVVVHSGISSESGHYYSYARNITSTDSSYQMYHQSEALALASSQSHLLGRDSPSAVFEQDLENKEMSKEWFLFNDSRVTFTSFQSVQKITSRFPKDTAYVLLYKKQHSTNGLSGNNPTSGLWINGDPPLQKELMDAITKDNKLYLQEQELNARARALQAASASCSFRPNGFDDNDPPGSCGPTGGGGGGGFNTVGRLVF
Nature of the assay: median log2 fold change of GCK-ALFA target abundance (FLAG IP / Myc IP barcode read proportion) (log2 ratio); each designed protein is fused to an ALFA-tag nanobody in HEK293 cells to bring the named protein to FLAG-tagged glucokinase (GCK); Myc marks an untargeted standard; higher = target protein stabilised (more abundant). To be noted: target protein: 3xFLAG-MCP-GCK-ALFA reporter; HEK293 landing pad (RPLP). The essentials: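 Binders fused to an ALFA nanobody were recombined as a library into HEK293 landing-pad cells, which were induced with 2 μg mL^−1 doxycycline and then transfected to express a FLAG-tagged target and a Myc-tagged standard. After 48 h, circular RNA barcodes recovered by anti-FLAG and anti-Myc immunoprecipitation of lysates were reverse transcribed, amplified and sequenced. Each binder's target abundance is the median log2 ratio of FLAG to Myc barcode read proportions, from barcodes present at ≥10^−7 in both replicates, binders carrying ≥3 barcodes per replicate, a 10^−6 pseudocount and pooled replicates.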

B1: usp_38_diff_out_22_74_485 (protein)
chain: SAEEEANAALRAEIDAKVADWNKYREEAERRIEEAIAAGRYREARRLLAELDDKTTDLIIWLNKQALANGAIHDYALAKAEEIRKKTTEVVERAEARLAA
In the case of B1, the “median log2 fold change” value is -0.0773.

B2: usp_38_diff_out_22_74_487 (protein)
chain: SAAEKAQEEAKKKLEELLKEFNEELEKYLKEAKKAIEAGNLKEARRILGEFTSKFAELSSKIAKAAWEAELPLDEIQKIMTDLTKKAAEAVKEMEEAIKA
B2: the “median log2 fold change” value was -0.392.

B3: usp_38_diff_out_24_27_500 (protein)
chain: EKEKEEKIKKVKELFEEIEKLVKESRTADIAGRIRISSEVDELFEEIRKIAKELGNEEALKLIDKAKAQAFAIISGDENWEEHLKELKKLFEEILKEFEK
Take B3: the “median log2 fold change” value was determined as 0.364.

B4: usp_38_diff_out_2_113_467 (protein)
chain: DPEERREEAELYRDIILEGADKLLRLAERGMLTPDRTRVMLGGIVHAAREAMELDPSTRPTIEEVIEKLERVRKLVEGKNPEIAKEVERAIEELKEILKE
In the case of B4, the “median log2 fold change” value was determined as 0.0135.

B5: usp_38_diff_out_24_27_502 (protein)
chain: EEEKKKKLEEIKKLLEEILALLKASQTGDIATRIKASSEIDELFEKIEKILKELGNEEGLELLTELKTQAYAVLSRSPDWQEHLAKAKELAEKIIKLAKK
Turning to B5, the “median log2 fold change” value was determined as 0.548.

B6: usp_38_diff_out_2_113_470 (protein)
chain: DPEERKKEAELYKKIILEGAEQLLRLAKKGRLTPDRTRVMLGGIVEAARRAYELDPSVKPVIEEVIKKLEEVEKLVKDKNPEVAAAIKEAIKELKKILKE
As to B6, the “median log2 fold change” value is 0.141.

B7: usp_38_diff_out_22_164_477 (protein)
chain: MEEKIKKEVKEKIEKIAEETKKKIDELFAEAKANPEKKEEYIKKARMLLIESNKEIKEYIEKTVKENNLSEETKEELNSHATVQNLKVLNYLDEKIEELK
On to B7, for which the “median log2 fold change” value is 0.309.

B8: usp_38_diff_out_2_113_461 (protein)
chain: SEEERKERAEDLKEIITEGSDYLLEKAKKGTLSGDTMIVMIGGIVHAAKEAFALDPSVKPTIEEAIKKLEEIKELYKDRNPEVAKAIEDAIKELKALLAK
For the molecule B8, the “median log2 fold change” value was -0.00144.

B9: usp_38_diff_out_2_113_463 (protein)
chain: SEEERRERAEDLARIILEGSEYLLEKAKRGTLSGETMITMIGGIVHAAEEAFRLDPSVAPVIKRAIEKLKEIAELYKDKNPEVYEAIKEAIERLEKLLAE
Turning to B9, the “median log2 fold change” value was -0.229.

B10: usp_38_diff_out_24_27_503 (protein)
chain: EEERKEKIERLKKLLEEILKLLEESRTGDISVRIRASSEIDELAEEIRKILEELGNEEGLELLTEFETQVYAVLSRSPNWEEHFEKAKELAEKILELAKK
As for B10, the “median log2 fold change” value is -0.574.

B11: usp_38_diff_out_24_27_505 (protein)
chain: SEELEKALEKALKLLEDIAEDLKEAQKKGPTALFVVKRKHVDEIDKLREELEKLGPELAREVTTILLAFLNRSAADPEKREEYLKEAKEKIKEAFEKHKK
With B11, the “median log2 fold change” value was 0.427.

B12: usp_38_diff_out_24_27_501 (protein)
chain: SAEHEKKLEKAKELLKKILELAEKAQTGDIATRIKASSEIDELFEELKKIAEEENNEELLKLLTELKTKVYAVLSGHPNAEEHLKEAKKLAEKFLEELKK
On to B12, for which the “median log2 fold change” value was 0.157.

B13: usp_38_diff_out_22_164_479 (protein)
chain: SEEEILEKLKEEIEKLAEETKKKLEELAKKAKENPEKKEEYLKQMRMLVIQTQQKMGDLIDEAAKKYNLSEETVEELRSHRTVQSLKVLNYLDELEKELE
For the molecule B13, the “median log2 fold change” value came out at 0.177.

B14: usp_38_diff_out_24_27_495 (protein)
chain: EEEKKKLLEKLIEKFEKILELAKKAVGADLATRIKLSSEIDELLEEARKLAKELGIPEVEKLVTQVAIQASIVLSGSEEMEEAIKEIEKIIEELKKLLKE
In the case of B14, the “median log2 fold change” value is 0.368.

B15: usp_38_diff_out_2_113_464 (protein)
chain: DPEERQRLALLLRDTVVSGADYLLEKAKKGTLSSDTIITMIGGITHAARELAALDPSAKPALEEVAKKLKEIAEIYKDKDEEVKKAVEEAIKEIEALIKA
As for B15, the “median log2 fold change” value was 0.0135.

B16: usp_38_diff_out_24_27_504 (protein)
chain: SEEHEKKLEELKKLLEEILKLLEESKTGDISVRIKASSEIDELFKEIEKILKELGNEEGLKLLKEFKTQAYAVLSRSPDWEEHLKKAKELAKKILELVEK
B16: the “median log2 fold change” value stood at 0.3.

B17: usp_38_diff_out_24_27_499 (protein)
chain: EEEKQKLLKELLKKFEEILKLSEKAVGADLATRIKLSSEIDEKLEEARKLAKELGDEEIEELVTKVEIAANIVLSGSEEAEEALKEIKKLVEELKKKIEE
Turning to B17, the “median log2 fold change” value stood at 0.204.

B18: usp_38_diff_out_22_74_482 (protein)
chain: SAEAEAVAATKAEIEKLTAETLKKLDELYKEAKKYIEAGDYKNARRKLAEMDDLVTETVIYLNKVALAEGAVHDLALAKANEIRKKATEINEELEKLLKE
On to B18, for which the “median log2 fold change” value was 0.312.

B19: usp_38_diff_out_22_74_486 (protein)
chain: SAEAEEVAKIKAEIDKLVAELNAYLEKAKEEAEKAIAAGRLREARRIRAEMDDKVTDAIITLNKIALANGAIHDYALAKAQEIRDKSTKVFEEIDARLAA
For the molecule B19, the “median log2 fold change” value is -0.198.

B20: usp_38_diff_out_21_100_459 (protein)
chain: MEEIKKEIKEELEKAEKALKEAIKLLKEGAKKEEILKKLDEALSHLVRAQYLAAKISFELAHKISEIIDIVQEAKKLLDTDKEKALELLEKALKELKELK
In the case of B20, the “median log2 fold change” value was -0.0676.

B21: usp_38_diff_out_22_164_478 (protein)
chain: SEEEILKKVKEELEKLAEETKKELDKLFEEAKANPEKKEEYIQEAQMLIIKTQKEMNDYIEETVKKYNLSEETKEELKSHRTVLNLKVLNYLDEKIEELK
Consider B21, for which the “median log2 fold change” value amounted to 0.187.

B22: usp_38_diff_out_2_113_465 (protein)
chain: EEEERARLTQLYVDTILEGSDQLLRRAKRGTLSSTTMITMIGGIVEAAREAFRLDPSVKPVLEEVAKKLAEIAEIYADKDAETAAAVKAAIAEINALIEA
For B22, the “median log2 fold change” value was determined as 0.0889.

B23: usp_38_diff_out_23_30_488 (protein)
chain: SPLEEAKKRLREAAEKARKEATEIKKKAEELKKKAENEYLKALANQVIDAANDFIEDLDIWLSRIDEYDEARLLRLTEYVEASLAHLKQLYEDLLKEFKK
Take B23: the “median log2 fold change” value came out at 0.13.

B24: usp_38_diff_out_20_123_457 (protein)
chain: MEKLKAEAEALLKRAEALLENAKQILKFVKAGVLSEEQVEEHIEMIEEHIKYLEEELKKLKAAAPELKELLEKVEKAIKETKKVREEIKKELEKRRKEKE
Consider B24, for which the “median log2 fold change” value amounted to 0.24.

B25: usp_38_diff_out_24_27_497 (protein)
chain: EEEKKEKLEKLIKKFEEILKLAKEAVGADLATRIRLSREIDELLEEARKLAEELGIEEVKKIVTEVAVKASIVLSGSEEMEEAIEEIEKLIEEAKKLLEE
In the case of B25, the “median log2 fold change” value is 0.276.

B26: usp_38_diff_out_20_123_458 (protein)
chain: SSEALERAERLLRQAEQLLENAEQILKFVKAGALSEETVEEHIKFIETHIKYLEEELERLEEEHPELEELLERIREILERTRKVLEEIKKALEKRRKEKE
As for B26, the “median log2 fold change” value is 0.0141.

B27: usp_38_diff_out_22_74_483 (protein)
chain: SAEEAETEALKKEIDEKVKKTKEELDRLRAEAKAAIAAGRYREARRLLAEMDDLVTDTVIWLNKVALAHGAVHDYALAKANEIREYATKINAELEALLEA
For the molecule B27, the “median log2 fold change” value was 0.0676.

B28: usp_38_diff_out_2_113_460 (protein)
chain: DEEERKELAELYKKTILEGAEKLLKRTKKGTLSTATQIAMLGGIVHAAKEAAKLDPSVKPVLEEVIKKLKEIAELVKDKNPELYAATQKAIEEIEKILKE
Turning to B28, the “median log2 fold change” value turned out to be 0.123.

B29: usp_38_diff_out_22_74_484 (protein)
chain: SAEEEETEKLRKEIEERKAETLARLEELRAAARAALAAGDERAARRLLAELDDLVTDTVIWLNKVALAHGAIHDYALETALEIRERATAIVAELEAALAA
Regarding B29, the “median log2 fold change” value amounted to 0.0294.

B30: usp_38_diff_out_2_113_466 (protein)
chain: DPEERAEEAALYRDIILEGAELLLRKAKKGMLTPDRTRVMLGGIVHAAEVAYELDPSVAPDIERVIEKLEEVRELVKDKNPEVAAEIEKAIEELKAILER
With B30, the “median log2 fold change” value is -0.156.

B31: usp_38_diff_out_22_164_481 (protein)
chain: KEEEIKEKLKKEIEEKIKETKKELDKLFAKAKADPEKKEEYIKEARMLLIKTQKELLELIEKTVKENNLSEETKEELRSFLTVQMLKLLNYLDEKEEELK
With B31, the “median log2 fold change” value was -0.692.

B32: usp_38_diff_out_2_113_468 (protein)
chain: DPEQKKEEAQLYKDIILEGADKLLELAKKGMLTPDRTKVMLGGIVHAAREAYELDPSVKPVIEEVIEKLEEIKELVKDKNPEIAKEIEEAIEELKKILEE
Regarding B32, the “median log2 fold change” value was 0.211.

For the origin of these results see the supplement of paper PMC12632987.
